In PubChem BioAssay (NCI):
Compounds without any hit were thinned out: in the full panel of roughly 79,000, 15% have a hit. Active and inactive are the calls of the source. Cut-off read from the data, not from the text of the source: active = growth inhibition above about 70%; inactive = the rest.

Assay: NCI Yeast Anticancer Drug Screen. Data for the sgs1 mgt1 strain (AID 161);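 note: 0% = growth of cultures given vehicle only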
Settings: S. cerevisiae sgs1 mgt1 strain, at 50.0 µM, active compounds read high
Method in brief: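 Mutant yeast exposed to compound; growth scored against vehicle-only wells.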

Compound	growth inhibition
COc1ccc2c(Cc3cc(Cl)ccc3O)cncc2c1O	29.7% (inactive)
Cc1ccc(NNC2=NC(=S)NC(=O)C2)cc1	80.6% (active)
CC#CC(=O)Nc1ccccc1CC(c1c[nH]c2ccccc12)c1c[nH]c2ccccc12	67.5% (inactive)
COC(=O)c1c2oc3c(C(=O)OC)cccc3nc-2cc(N)c1=O	8.8% (inactive)
CCCCCC(=O)NNc1ccccc1	80% (active)
CN(C)CCNc1ccc2nnn3c4ccc(O)cc4c(=O)c1c23	-6.05% (inactive)
COc1ccc2c(c1)C(=O)C[C@@H]1[C@](C)(C#N)CCC[C@]21C	33.4% (inactive)
CCC(=O)c1cc2ccccc2c2ccccc12	37.3% (inactive)
O=C1OCCCOC(=O)c2cc(ccc2O)OCC#CC#CCOc2ccc(O)c1c2	16.1% (inactive)
Nc1nc(Cl)cc(NCC2(CO)CC(CCCc3ccccc3)C2)n1 (stereo not given)	-26.5% (inactive)
NNC(=S)Nc1ccccc1	-14.6% (inactive)
CCOC(=O)c1ccc(N=Cc2cc(Cl)cc(Cl)c2O)cc1	91% (active)
CC(C(=O)N1C(=O)N(C(=O)C(C)C(O)c2ccccc2)C(c2ccccc2)C1c1ccccc1)C(O)c1ccccc1 (stereo not given)	91.9% (active)
CC(C)(C)CC(C)(C)N[P+](NC(C)(C)CC(C)(C)C)(NC(C)(C)CC(C)(C)C)NC(C)(C)CC(C)(C)C	91.5% (active)
C/C(=N\NC(=S)N1CCCC1)c1cnccn1	99.3% (active)
N=C(N)c1ccc(OCCCCOc2ccc(N)cc2Cl)cc1	44.4% (inactive)
CCCCCC(CN(C)C)C(O)/C=C\c1ccccc1 (stereo not given)	72.1% (active)
CC1(CO)CCCC2(C)C3=C(CCCC3)CCC12 (stereo not given)	46.1% (inactive)
O=C(CCCl)Nc1cc2ccccc2oc1=O	6.65% (inactive)
O=[N+]([O-])c1ccccc1N=Nc1c(O)[nH]c2cccc(C(F)(F)F)c12	83.5% (active)

Compound	growth inhibition
CCCCCCCCC1OC1CCCCCCCC(=O)OCC1CO1 (stereo not given)	8.9% (inactive)
CCN(CC)CCNc1ccc(C)c2sc3c(OC)cccc3c(=O)c12	25.6% (inactive)
OC(CCN1CCOCC1)c1ccc(Sc2ccccc2)cc1 (stereo not given)	98.6% (active)
[Cl-].[La+3].[O-]/N=C(\c1ccccc1)c1ccccn1.[O-]/N=C(\c1ccccc1)c1ccccn1.[O-]/N=C(\c1ccccc1)c1ccccn1	43.2% (inactive)
COc1ccc(NC(=O)CSC(N)=O)cc1	64.1% (inactive)
Fc1cccc(CSc2ncnc3c2ncn3C2CCCS2)c1 (stereo not given)	93.3% (active)
CC/C(=C(\CC)c1ccc(OCCN2CCOCC2)cc1)c1ccc(OCCN2CCOCC2)cc1	89% (active)
O=[N+]([O-])c1c(Cl)ccc2nsnc12	98.8% (active)
COc1ccccc1NC(=O)/C(=C\N1C(=O)/C(=C/c2cc(OC)c(OC)c(OC)c2)SC1=S)C(C)=O	74.2% (active)
O=CNC(CCCC(=O)O)Cc1cc2ccccc2c2ccccc12 (stereo not given)	95.6% (active)
C=C1CC2(CCCC3(CC(=C)C(=O)O3)C2(C)C)OC1=O (stereo not given)	38.8% (inactive)
CCOC(=O)Nc1cc(NC(C)/C(=N/O)c2ccccc2)c([N+](=O)[O-])c(N)n1 (stereo not given)	47.5% (inactive)
O=C(N=Nc1cccc(Cl)c1)NNc1cccc(Cl)c1	83.2% (active)
Oc1ccc2c(ccc3ccccc32)c1	99.4% (active)
CCc1cccc(C(C)(C)C)c1NC(=S)/N=C/C(C(=O)c1ccccc1)=C(\O)c1ccccc1	68.9% (inactive)
NC(=S)N/N=C/c1cn(CCCl)c2ccccc12	62.9% (inactive)
COC1=Nc2ccccc2S(=O)(=O)C=C1	99.2% (active)
O=C1C2C3C=CC(C3)C2C(=NS(=O)(=O)c2ccccc2)C2C3C=CC(C3)C12 (stereo not given)	91.4% (active)
NC(=Nc1ccccc1)c1ccc2c(c1)c1c(n2Cc2ccccc2)CCCC1	99.6% (active)
NN=C(CC(O)(C(F)(F)Cl)C(F)(F)Cl)CC(O)(C(F)(F)Cl)C(F)(F)Cl	99.1% (active)
